# PubChem BioAssay (Tox21)
# “And” between values parts separate entries of the source, which are not always exact repeats. Equal entries are not always repeated. Inconclusive results are not listed. Where a structure was tested more than once in an assay, its records may differ in their call. The source made the active and inactive calls. The call rests on the fitted dose curve; in most records, active means well fitted curve in the direction sought with a large enough effect in the repeat runs; inconclusive means weak or mixed curves; inactive means no such curve, though single readings can be large; an effect the other way counts as inactive or inconclusive.
# What was measured:
# [1] = molecular target: Cytochrome P450 2C19 (Homo sapiens) (UniProt P33261); assay: Cytochrome P450 Family 2 Subfamily C Member 19 (CYP2C19) small molecule antagonists: luciferase reporter qHTS assay (AID 1671197); further: nearly all actives have a fitted effect of over 65% in size
# Chain of Cytochrome P450 2C19 (Homo sapiens) (P33261 whole entry, looked up): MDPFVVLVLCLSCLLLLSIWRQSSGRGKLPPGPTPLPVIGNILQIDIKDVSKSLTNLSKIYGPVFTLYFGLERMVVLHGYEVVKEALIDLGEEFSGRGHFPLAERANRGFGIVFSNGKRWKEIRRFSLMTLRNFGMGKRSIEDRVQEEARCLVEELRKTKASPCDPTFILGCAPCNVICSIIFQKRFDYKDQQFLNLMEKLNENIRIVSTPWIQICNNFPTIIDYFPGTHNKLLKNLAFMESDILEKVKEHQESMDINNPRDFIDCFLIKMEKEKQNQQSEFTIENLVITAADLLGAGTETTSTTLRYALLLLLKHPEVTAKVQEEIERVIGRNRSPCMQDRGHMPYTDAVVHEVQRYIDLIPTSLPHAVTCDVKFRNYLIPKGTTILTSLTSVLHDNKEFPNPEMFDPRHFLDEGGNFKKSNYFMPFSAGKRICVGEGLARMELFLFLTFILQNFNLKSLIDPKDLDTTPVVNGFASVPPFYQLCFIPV
# Method in brief: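 Light output is proportional to CYP2C19 activity: proluciferin substrate is converted to luciferin, then detected by a luciferin detection reagent that also stops the 1 h, 37C NADPH-driven reaction. Ketoconazole serves as positive control.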
# [2] = molecular target: Cytochrome P450 2C9 (Homo sapiens) (UniProt P11712); assay: Cytochrome P450 Family 2 Subfamily C Member 9 (CYP2C9) small molecule antagonists: luciferase reporter qHTS assay (AID 1671198); further: nearly all actives have a fitted effect of over 50% in size
# Chain of Cytochrome P450 2C9 (Homo sapiens) (P11712 whole entry, looked up): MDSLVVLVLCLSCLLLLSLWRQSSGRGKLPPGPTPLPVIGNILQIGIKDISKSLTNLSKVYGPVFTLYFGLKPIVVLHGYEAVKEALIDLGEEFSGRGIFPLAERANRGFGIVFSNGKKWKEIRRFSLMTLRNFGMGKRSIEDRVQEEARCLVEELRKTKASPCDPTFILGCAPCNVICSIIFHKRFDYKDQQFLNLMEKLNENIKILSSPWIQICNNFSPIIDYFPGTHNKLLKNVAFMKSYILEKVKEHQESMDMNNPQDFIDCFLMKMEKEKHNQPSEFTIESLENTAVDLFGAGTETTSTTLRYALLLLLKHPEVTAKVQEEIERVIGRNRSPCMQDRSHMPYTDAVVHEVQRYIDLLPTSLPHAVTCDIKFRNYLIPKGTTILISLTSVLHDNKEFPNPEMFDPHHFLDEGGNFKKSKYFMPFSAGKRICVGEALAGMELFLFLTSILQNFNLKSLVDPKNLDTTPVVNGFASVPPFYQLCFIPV
# Method in brief: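 P450-Glo proluciferin substrate with CYP2C9 enzyme; 10 min RT preincubation, then NADPH regeneration 1 h at 37C; luciferin detection reagent 20 min RT, luminescence in relative luminescence units.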
# [3] = molecular target: Cytochrome P450 1A2 (Homo sapiens) (UniProt P05177); assay: Cytochrome P450 Family 1 Subfamily A Member 2 (CYP1A2) small molecule antagonists: luciferase reporter qHTS assay (AID 1671199); further: nearly all actives have a fitted effect of over 50% in size
# Chain of Cytochrome P450 1A2 (Homo sapiens) (P05177 whole entry, looked up): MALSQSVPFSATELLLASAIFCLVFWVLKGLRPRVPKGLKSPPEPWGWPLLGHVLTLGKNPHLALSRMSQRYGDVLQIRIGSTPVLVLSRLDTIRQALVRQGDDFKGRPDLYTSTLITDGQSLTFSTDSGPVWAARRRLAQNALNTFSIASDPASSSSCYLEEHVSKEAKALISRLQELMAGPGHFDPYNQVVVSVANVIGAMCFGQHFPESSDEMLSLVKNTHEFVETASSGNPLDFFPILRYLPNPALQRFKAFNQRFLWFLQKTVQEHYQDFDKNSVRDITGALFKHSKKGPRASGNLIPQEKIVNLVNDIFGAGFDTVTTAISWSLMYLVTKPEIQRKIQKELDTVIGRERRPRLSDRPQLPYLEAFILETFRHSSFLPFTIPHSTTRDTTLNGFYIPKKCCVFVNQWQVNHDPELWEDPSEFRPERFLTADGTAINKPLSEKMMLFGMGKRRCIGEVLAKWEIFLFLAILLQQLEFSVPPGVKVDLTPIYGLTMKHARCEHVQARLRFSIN
# Method in brief: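 Signal from luciferin formed by CYP1A2 from a proluciferin substrate is read as luminescence, expressed in relative luminescence units. Compounds sit with enzyme 10 min, NADPH-driven reaction runs 1 h, all at room temperature.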
# [4] = molecular target: Cytochrome P450 3A4 (Homo sapiens) (UniProt P08684); assay: Cytochrome P450 Family 3 Subfamily A Member 4 (CYP3A4) small molecule antagonists: luciferase reporter qHTS assay (AID 1671201); further: nearly all actives have a fitted effect of over 50% in size
# Chain of Cytochrome P450 3A4 (Homo sapiens) (P08684 whole entry, looked up): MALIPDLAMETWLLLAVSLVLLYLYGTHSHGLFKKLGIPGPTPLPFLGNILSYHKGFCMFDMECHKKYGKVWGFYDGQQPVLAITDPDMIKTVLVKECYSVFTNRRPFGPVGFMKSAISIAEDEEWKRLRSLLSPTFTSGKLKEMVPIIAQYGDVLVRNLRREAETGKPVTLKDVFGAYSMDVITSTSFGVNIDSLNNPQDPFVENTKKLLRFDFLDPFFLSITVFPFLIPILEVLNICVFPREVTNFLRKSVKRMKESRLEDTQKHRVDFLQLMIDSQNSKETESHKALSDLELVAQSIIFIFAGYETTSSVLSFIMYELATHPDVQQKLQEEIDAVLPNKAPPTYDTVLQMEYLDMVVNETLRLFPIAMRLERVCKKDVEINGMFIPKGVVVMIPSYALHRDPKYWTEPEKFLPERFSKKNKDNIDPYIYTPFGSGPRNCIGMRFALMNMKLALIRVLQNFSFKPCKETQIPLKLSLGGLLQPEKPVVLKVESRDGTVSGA
# Method in brief: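 CYP3A4 activity was followed with a P450-Glo proluciferin substrate. Test compounds in DMSO were preincubated 10 min; NADPH regeneration then ran 1 h, and light output was read 20 min after detection reagent.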
# [5] = molecular target: Voltage-gated inwardly rectifying potassium channel KCNH2 (Homo sapiens) (UniProt Q12809); assay: Human Ether-a-go-go-Related Gene (hERG) channel small molecule antagonists: fluorescence cell-based qHTS assay (AID 1671200); further: nearly all actives have a fitted effect of over 50% in size
# Chain of Voltage-gated inwardly rectifying potassium channel KCNH2 (Homo sapiens) (Q12809 whole entry, looked up): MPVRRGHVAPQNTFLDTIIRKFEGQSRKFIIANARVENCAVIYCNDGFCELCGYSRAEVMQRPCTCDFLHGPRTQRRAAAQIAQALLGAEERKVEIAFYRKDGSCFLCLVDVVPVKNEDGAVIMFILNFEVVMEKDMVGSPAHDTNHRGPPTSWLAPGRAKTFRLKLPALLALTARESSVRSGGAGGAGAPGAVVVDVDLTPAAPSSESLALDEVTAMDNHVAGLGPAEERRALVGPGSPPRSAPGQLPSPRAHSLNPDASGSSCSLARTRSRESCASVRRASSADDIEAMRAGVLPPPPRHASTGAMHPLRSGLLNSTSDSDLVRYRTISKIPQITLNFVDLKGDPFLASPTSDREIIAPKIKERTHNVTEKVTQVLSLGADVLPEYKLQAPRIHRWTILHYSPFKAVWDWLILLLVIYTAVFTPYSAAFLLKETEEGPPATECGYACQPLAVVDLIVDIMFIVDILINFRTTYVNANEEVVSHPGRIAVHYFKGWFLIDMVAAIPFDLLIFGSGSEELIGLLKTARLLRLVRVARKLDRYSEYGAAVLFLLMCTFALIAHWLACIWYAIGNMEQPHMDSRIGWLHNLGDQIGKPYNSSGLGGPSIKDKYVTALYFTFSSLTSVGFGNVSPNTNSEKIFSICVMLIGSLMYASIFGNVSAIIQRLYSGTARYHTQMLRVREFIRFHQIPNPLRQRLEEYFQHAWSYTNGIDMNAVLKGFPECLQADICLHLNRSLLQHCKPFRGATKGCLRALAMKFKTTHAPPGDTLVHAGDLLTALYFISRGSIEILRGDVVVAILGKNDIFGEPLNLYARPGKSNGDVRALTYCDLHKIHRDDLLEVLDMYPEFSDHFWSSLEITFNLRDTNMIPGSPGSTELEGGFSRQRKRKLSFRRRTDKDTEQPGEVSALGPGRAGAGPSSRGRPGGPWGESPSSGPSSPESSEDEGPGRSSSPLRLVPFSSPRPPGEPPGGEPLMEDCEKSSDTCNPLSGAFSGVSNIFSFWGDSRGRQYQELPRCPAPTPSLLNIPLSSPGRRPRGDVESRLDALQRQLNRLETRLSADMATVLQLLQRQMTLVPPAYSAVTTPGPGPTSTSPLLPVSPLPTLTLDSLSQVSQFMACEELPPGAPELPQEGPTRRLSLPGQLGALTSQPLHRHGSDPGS
# Method in brief: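 In this thallium-flux screen, overnight-cultured U2OS cells bearing the channel are dye-loaded in darkness for an hour, rested 10 min at room temperature, and then monitored kinetically at 480/540 nm for two minutes post-stimulus.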
# Potency means the concentration at half of the fitted maximal effect.
SMILES,Potency [1],Potency [2],Potency [3],Potency [4],Potency [5]
Cc1cc(CCN2CCN(c3nsc4ccccc34)CC2)cc2c1NC(=O)CC2(C)C,71 µM (active),39.9 µM (active),35.6 µM (active),17.8 µM (active),
C=C(C)C(=O)OCC[N+](C)(C)C,inactive,inactive,15.8 µM (active),inactive,
CCCCc1oc2ccc(NS(C)(=O)=O)cc2c1C(=O)c1ccc(OCCCN(CCCC)CCCC)cc1,9.77 µM (active),34.7 µM (active),inactive,inactive,0.848 µM (active)
O=C(OCC(COC(=O)c1ccccc1)(COC(=O)c1ccccc1)COC(=O)c1ccccc1)c1ccccc1,3.55 µM (active),5.63 µM (active),inactive,inactive,inactive
O=C(Nc1cccc(C(F)(F)F)c1)c1cc(Br)cc(Br)c1O,56.4 µM (active),14.2 µM (active),56.4 µM (active),22.4 µM (active),inactive
COc1c(C)c2c(c(O)c1C/C=C(\C)CCC(=O)O)C(=O)OC2,inactive,inactive,inactive,inactive,inactive
CCCCCCCCCOC(=O)c1ccc(O)cc1,1.97 µM (active),6.24 µM (active),27.9 µM (active),39.4 µM (active),inactive
[Cl][Bi]([Cl])([c]1ccccc1)([c]1ccccc1)[c]1ccccc1,0.445 µM (active),1.12 µM (active),19.9 µM (active),8.88 µM (active),13.7 µM (active)
CC(=O)OCC(C)OC(C)=O (centres undefined),inactive,inactive,inactive,inactive,inactive
CCCCCCCC[P+](CCCCCCCC)(CCCCCCCC)CCCCCCCC,7.06 µM (active),22.3 µM (active),39.7 µM (active),0.445 µM (active),0.154 µM (active)
O=C(Oc1cccc2cccnc12)c1ccccc1,inactive,inactive,17.4 µM (active),inactive,inactive
CCOC(=O)c1nc(C(Cl)(Cl)Cl)n(-c2ccc(Cl)cc2Cl)n1,5.03 µM (active),3.17 µM (active),inactive,inactive,49 µM (active)
C/C=C1/C(=O)C[C@H]2[C@@H]3CCC4=CC(=O)CC[C@]4(C)[C@H]3CC[C@]12C,3.98 µM (active),31.6 µM (active),39.8 µM (active),inactive,
CC(C)(C)CC(C)(C)c1ccc(OCCOCC[N+](C)(C)Cc2ccccc2)cc1,inactive,79.6 µM (active) and inactive,inactive,inactive,
N=C1C=CC(=C(c2ccc(N)cc2)c2ccc(N)cc2)C=C1,39.9 µM (active),39.9 µM (active),35.6 µM (active),12.6 µM (active),inactive
C/C=C(\C)C(=O)OCc1ccccc1,inactive,inactive,35.6 µM (active),inactive,
C[C@]12CCC(=O)C=C1CC[C@@H]1[C@@H]2[C@@H](O)C[C@@]2(C)[C@H]1CC[C@]2(O)C(=O)COC(=O)CCC(=O)O,inactive,inactive,inactive,inactive,inactive
O=CC=C(c1ccccc1)c1ccccc1,18 µM (active),20.2 µM (active),20.2 µM (active),inactive,

SMILES,Potency [1],Potency [2],Potency [3],Potency [4],Potency [5]
Nc1ccc(N)c2ccccc12,3.17 µM (active),3.99 µM (active),2.52 µM (active),3.55 µM (active),
c1ccc(CSCc2ccccc2)cc1,2.82 µM (active),35.5 µM (active),31.6 µM (active),inactive,
O=C(c1ccc(O)cc1O)c1ccc(O)cc1O,28.3 µM (active) and 22.4 µM (active),inactive,12.6 µM (active) and 11.2 µM (active),5.03 µM (active) and 8.94 µM (active),
Cc1ccc(O)c2ncccc12,inactive,inactive,15.5 µM (active),inactive,
Oc1ccc(C2(c3ccc(O)cc3)CC3CC2C2CCCC32)cc1 (centres undefined),30.5 µM (active),38.4 µM (active),,38.4 µM (active),inactive
CC(C)C(C)(C)C(C)(C)C(C)(C)S,39.9 µM (active),46.1 µM (active),,,inactive
CCCCCCCCCCCC[N+](C)(C)CCCCCCCCCCCC,35.6 µM (active),22.4 µM (active),71 µM (active),35.6 µM (active),
NNc1nc(-c2ccc([N+](=O)[O-])cc2)cs1,5.03 µM (active),5.64 µM (active),3.99 µM (active),5.03 µM (active),
Cc1cc(O)c(C(C)(C)C)cc1C(C)(C)C,17.8 µM (active),28.3 µM (active),35.6 µM (active),31.7 µM (active),
CCN(Cc1cccnc1)C(=O)c1cccc(Cl)c1[C@]1(C)C(=O)N(Cc2ccc(OC)cc2OC)c2ccc(Cl)cc21,1.32 µM (active),1.87 µM (active),inactive,0.132 µM (active),
CCC1OCC(COc2ccc(Oc3ccccc3)cc2)O1 (centres undefined),17.8 µM (active),28.3 µM (active),25.2 µM (active),inactive,
NC(=NCCCCCCN=C(N)/N=C(\N)Nc1ccc(Cl)cc1)/N=C(\N)Nc1ccc(Cl)cc1,22.3 µM (active) [middle of 5 runs],25.1 µM (active) [middle of 5 runs],,,inactive
CC(C)(C)c1ccc(C(=O)O)cc1,inactive,inactive,inactive,inactive,
CCCN(CCC)c1c([N+](=O)[O-])cc(C(F)(F)F)c(N)c1[N+](=O)[O-],2 µM (active),20 µM (active),2 µM (active),12.6 µM (active),
O=c1[nH]cnc2nc[nH]c12,inactive,inactive,,inactive,inactive
O=c1[nH]sc2ccccc12,inactive,31.7 µM (active),31.7 µM (active),39.9 µM (active),
Fc1ccc(C(c2ccc(F)cc2)N2CCN(C/C=C/c3ccccc3)CC2)cc1,inactive,15.5 µM (active),,inactive,0.848 µM (active)
C=CC(=O)OCC(CO)(COC(=O)C=C)COC(=O)C=C,25.3 µM (active) and 22.4 µM (active),11.3 µM (active) and 11.2 µM (active),,1.01 µM (active) and 1.12 µM (active),inactive
